Hits are enriched below; roughly 2.4% of the tested compounds scored in any of these assays.
BRCT PPI green – inhibitors of human BRCA1 BRCT-phosphoprotein interaction (green fluorophore) | P38398 | BRCA1 BRCT-phosphopeptide binding, green fluorescence polarization | Potency, µM (titrated, usually from 76.9 µM), inactives show top-dose activity change, negative = inhibition, actives largely listed as inhibitors | 75,000 compounds, 0.05% hits | AID 875;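 note: potency is the fitted concentration of half-maximal effect; plate controls were peptide without protein for full effect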
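Fluorescence polarization: His-tagged BRCT (~35 kDa BRCA1 C-terminus, 250 nM) bound to 100 nM fluorescein-labeled phosphorylated 10-aa BACH1 peptide, pH 7.3 phosphate buffer with DTT and Tween 20. Compounds incubated 12 min at room temperature; inhibition read as lowered polarization.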
Tau fil binding – binds recombinant human tau filaments. P10636. recombinant tau filaments, thioflavin S fluorescence, 15 h; filaments grown with octadecylsulfate alongside compound. 71,000 compounds, 2% hits. Potency, µM (highest dose often 57.1 µM), without a hit: at the highest dose activity change, negative = inhibition;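 note: potency is the fitted concentration of half-maximal effect; % is set by controls: 0 for no effect and ±100 for the full control effect; actives lower thioflavin S fluorescence by blocking filaments or displacing dye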
Target sequence (P10636 whole entry, looked up): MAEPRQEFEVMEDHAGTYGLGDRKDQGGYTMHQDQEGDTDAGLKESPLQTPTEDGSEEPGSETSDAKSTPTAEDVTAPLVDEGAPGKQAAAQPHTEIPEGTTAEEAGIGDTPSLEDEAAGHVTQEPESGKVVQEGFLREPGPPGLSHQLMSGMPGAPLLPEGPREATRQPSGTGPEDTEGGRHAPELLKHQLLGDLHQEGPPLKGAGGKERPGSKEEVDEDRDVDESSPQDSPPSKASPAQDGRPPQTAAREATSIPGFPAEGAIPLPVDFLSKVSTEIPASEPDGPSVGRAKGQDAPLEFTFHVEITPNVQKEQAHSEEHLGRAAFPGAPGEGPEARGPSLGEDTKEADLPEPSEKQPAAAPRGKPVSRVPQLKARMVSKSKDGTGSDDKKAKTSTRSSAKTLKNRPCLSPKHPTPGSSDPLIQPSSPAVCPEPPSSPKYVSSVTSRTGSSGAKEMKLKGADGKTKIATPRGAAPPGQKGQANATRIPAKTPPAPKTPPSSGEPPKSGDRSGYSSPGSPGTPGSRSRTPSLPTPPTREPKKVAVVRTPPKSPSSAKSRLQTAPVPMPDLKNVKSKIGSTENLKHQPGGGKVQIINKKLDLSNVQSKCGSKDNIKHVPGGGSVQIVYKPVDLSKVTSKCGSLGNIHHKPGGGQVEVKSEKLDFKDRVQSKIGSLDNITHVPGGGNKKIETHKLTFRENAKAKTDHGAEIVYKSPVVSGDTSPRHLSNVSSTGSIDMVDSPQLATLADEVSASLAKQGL
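Assay mix: 1 uM His-tagged tau, 30 uM sodium octadecylsulfate, thioflavine S dye in HEPES/NaCl/DTT buffer. Compound is added prior to the inducer. Fluorescence after 15 h at 37 C.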
TsaE inh – YjeE (TsaE) inhibition, E. coli | 71,000 compounds, 0.05% hits | Potency, µM | P0AF67 | AID 605 | purified YjeE enzyme, qHTS inhibition assay
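Fluorescence polarization of a BODIPY Texas Red–ADP probe (2 uM) bound to purified YjeE (10 uM) was read after 15 min room-temperature incubation with compounds. Loss of polarization marks inhibitors; ADP serves as titrated control.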
DNA Pol III inh – blocks replication by bacterial DNA polymerase III holoenzyme; AID 603; 71,000 compounds, 0.25% hits; Potency, µM (titrated, usually from 57.1 µM), for the others: at the highest dose activity change, negative = inhibition; reconstituted DNA polymerase III holoenzyme replication, biochemical; note: potency is the fitted concentration of half-maximal effect; % is set by controls: 0 for no effect and ±100 for the full control effect
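Reconstituted *E. coli* holoenzyme (0.35 nM Pol III, 1 nM beta, 154 nM SSB, 2 nM primase) was preincubated with compound for 15 min at RT. Synthesis on 1.4 nM ssM13Gori ran 35 min, then was stopped with PicoGreen/EDTA and read as dsDNA fluorescence.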
Hsp90 Hop PPI – changes Hsp90-Hop TPR2A binding signal, up or down; 71,000 compounds, 0.44% hits; AlphaScreen TPR2A-His6 binding biotin-Hsp90 C-terminal peptide; Potency, µM (series often up to 57 µM), for the others: at the top dose activity change, negative = inhibition; active = well fitted curve in either direction with a large enough effect; inconclusive = small, poorly fitted or top-dose-only effect, or another doubt; note: potency is the fitted concentration of half-maximal effect; % is set by controls: 0 for no effect and ±100 for the full control effect
BRCT PPI red – disrupts BRCA1 BRCT binding to phosphoprotein, red fluorophore readout | Potency, µM (series often up to 76.9 µM), for the others: at the highest dose activity change, negative = inhibition, hits mostly inhibitors | P38398 | BRCT-phosphopeptide binding, red fluorescence polarization | 75,000 compounds, 0.03% hits; note: % is set by controls: 0 for no effect and ±100 for the full control effect
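Fluorescence polarization: 100 nM His-tagged BRCA1 BRCT with 100 nM TAMRA-labelled phospho-BACH1 decapeptide, phosphate buffer pH 7.3 with 150 mM NaCl, DTT, 0.01% Tween 20; 12 min RT. Binding inhibition seen as FP decrease.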
* = called active by the depositor; i = inactive; ? = inconclusive; nt = not tested or not shown; ! = a repeat was not active; [ ] = remark or other dose. Unless noted, calls come from the whole dose curve; as a rule, active = well fitted curve in the direction sought with a large enough effect; inconclusive = small, poorly fitted or top-dose-only effect, or another doubt; inactive = no such curve, though single readings can be large; an effect the other way counts as inactive or inconclusive.

SMILES	BRCT PPI green	Tau fil binding	TsaE inh	DNA Pol III inh	Hsp90 Hop PPI	BRCT PPI red
Cn1c(NC(=O)c2ccccc2Br)cc(=O)n(C)c1=O	2.5µM*	-10%	i	3%	-5%	?
O=c1c(-c2cccs2)nc2cncnc2n1Cc1ccc(F)cc1	0%	25%	i	-8%	-2%	-2%
CCCOc1ccc(Br)cc1-c1cc(-c2ccc(Cl)cc2)[nH]c1-c1ccncc1	-2%	nt	nt	nt	nt	0%
CC[C@H]1C2=C3C(CC[C@H]4C(OC)OC[C@](C)([C@@H]34)N(C(=O)OC(C)(C)C)C2)C(CO)C1CO (stereo partly specified)	0%	63%	i	-10%	?	1%
CN1CCN(c2ncc3nc(-c4cccc(C#N)c4)c(=O)n(C[C@H]4CCCO4)c3n2)CC1	-4%	-19%	i	-5%	-7%	0%
COc1ccc2c(c1)Sc1ccccc1N2CCN(C)C	-2%	16µM*	i	-7%	?	0%
CCOc1ccc(S(=O)(=O)Nc2cccc(C(=O)N3CCN(c4ccc(OC)cc4)CC3)c2)cc1	-2%	-16%	i	-3%	-14%	-1%
CS(=O)(=O)N1CCC2(CC1)CN(C(=O)Nc1cccc(C#N)c1)C2	0%	1%	i	-3%	-4%	-1%
c1csc(-c2nc3nc4ccccc4nc3n2Cc2ccc3c(c2)OCO3)c1	1%	3.2µM*	i	2%	29%	-1%
O=C(CSc1nnc(C2CC2)n1Cc1ccccc1)c1cc2ccccc2o1	6%	10µM*	i	7%	-9%	1%
CCCn1c(-c2ccc(F)cc2)nc2c(NCCCCN(CC)CC)nc(C)nc21	0%	22%	i	-2%	-9%	-3%
C[C@@]1(C(NC(=O)c2ccc(-c3ccccc3)cc2)c2ccc(Cl)cc2)C[C@H]1C1CCCCC1 (stereo partly specified)	-1%	-8%	i	-5%	-4%	0%
O=c1c(O)c(-c2ccc(O)cc2)oc2cc(O)ccc12	-4%	-27%	i	-7%	5%	0%
COCCn1c(-c2ccco2)nc2nc3ccccc3nc21	1%	-15%	i	-6%	-2%	1%
COc1ccc(C(C(O)C(=O)c2c[nH]c3ccccc23)N2CCN(c3ccc(OC)cc3)CC2)cc1 (stereo unspecified)	1%	13µM*	i	2%	-25%	1%
COc1ccc(CCNC(=O)c2ccc3nc(-c4ccco4)c(-c4ccco4)nc3c2)cc1OC	-2%	3.2µM*	i	1%	-15%	-1%
O=C1C=C(N2CCN(c3ccccn3)CC2)C(=O)c2c(O)ccc(O)c21	-2%[15.4 µM]	1.6µM*	i	-4%[11.4 µM]	?	0%[15.4 µM]
Cc1nc(N)sc1-c1csc(Nc2ccccn2)n1	0%	25µM*	i	-3%	-25%	0%
COc1ccccc1CCn1c(=O)c(-c2ccc(F)c(F)c2)nc2cncnc21	2%	-22%	i	-8%	-4%	-1%
Oc1ccc(CN2CCN(Cc3ccccc3)CC2)c2cccnc12	0%	-24%	i	-1%	4µM*	1%
Cc1ccc(N=Nc2c(O)ccc3cc(S(=O)(=O)O)ccc23)cc1	-2%[15.4 µM]	3.2µM*	i	-8%[11.4 µM]	?	1%[15.4 µM]
Cc1c2cc[n+](CCN3CCCCC3)cc2c(C)c2c1[nH]c1ccc(O)cc12	-5%[15.4 µM]	4µM*	i	2.5µM*	-11%[11 µM]	0%[15.4 µM]
O=C(Nc1ccc(Nc2ccccc2)cc1)c1ccc(Br)o1	-2%	16µM*	i	-5%	-17%	-1%
COc1cc2cc[n+]3cc4c(OC)c(OC)ccc4cc3c2cc1OC	-2%[3.08 µM]	nt	nt	nt	nt	2%
Cc1ccc(-c2cn(S(=O)(=O)c3cccc4nsnc34)nc2N)cc1	-3%	16µM*	i	1%	?	0%
SMILES	BRCT PPI green	Tau fil binding	TsaE inh	DNA Pol III inh	Hsp90 Hop PPI	BRCT PPI red
O=S(=O)(O)c1ccc2cc(N=Nc3cc(S(=O)(=O)O)c4cccnc4c3O)ccc2c1	-2%[15.4 µM]	7%[11.4 µM]	i	-18%[11.4 µM]	?	0%[15.4 µM]
Oc1ccccc1-c1cc(C(F)(F)C(F)F)[nH]n1	-1%	-7%[11.4 µM]	i	0%[11.4 µM]	-8%[11 µM]	0%
COc1ccccc1CNC(=O)c1ccc(CNc2c(N3CCCC3)c(=O)c2=O)cc1	-3%	24%	i	-4%	-3%	0%
CCOC(=O)C(C(C)=O)c1c(Br)c(O)c(O)c2c(C(=O)c3ccc(C)cc3)coc12 (stereo unspecified)	2%	10µM*	i	6%	?	0%
CS(=O)(=O)N(CC(=O)O)c1ccccc1	-3%	nt	nt	nt	nt	0%
COc1ccc(C2=C(N)c3ccccc3C2=O)cc1	-1%	?	i	0%	-16%	1%
CCOC(=O)c1cccc(NC(=O)c2cnc3ccccc3n2)c1	1%	25µM*	i	-4%	1%	1%
CCCS(=O)(=O)n1nc(-c2ccc(Br)cc2)cc1N	-2%	-19%	i	-1%	-1%	6%
Nc1nc(N)c2[nH]cnc2n1 (tested in a mixture with another compound)	1%[15.4 µM]	6%[11.4 µM]	i	2%[11.4 µM]	-3%[11 µM]	-1%[15.4 µM]
CC(C)C[C@@H](CC(=O)N[C@@H](CCC(=O)O)CC(=O)O)NC(=O)[C@@H]1CNCC[C@H]1NC(=O)C[C@@H](NC(=O)C[C@H](Cc1ccccc1)NC(=O)[C@@H]1CNCC[C@H]1N)C(C)C	nt	-10%	i	-5%	?	nt
Cc1ccccc1OCC1CO1 (stereo unspecified)	-3%	8%	i	-11%	-5%	-1%
Cc1ccccc1Cn1c(=N)n(CC(O)c2ccco2)c2ccccc21 (stereo unspecified)	-2%	16µM*	i	-8%	-5%	-1%
O=c1c(CCc2ccccc2)nc2cnc(N3CCOCC3)nc2n1C[C@H]1CCCO1	3%	10%	i	-6%	15%	-2%
CC(C)(C)N1C(=O)Cc2c1nc(N)c1c(N)nc(N3CCCCC3CO)c(C#N)c21 (stereo unspecified)	4%	7.9µM*	i	-10%	?	0%
Cc1ncc(CO)c(CN)c1O	-1%[15.4 µM]	1%[11.4 µM]	i	-4%[11.4 µM]	-2%[11 µM]	0%[15.4 µM]
Cc1nc(N=Nc2ccc(S(=O)(=O)O)cc2S(=O)(=O)O)c(COP(=O)(O)O)c(C=O)c1O	-4%	39%	i	-8%	0%	-7%
CC1=C(C(=O)Nc2ccccc2)C(c2ccc(C)o2)n2c(s/c(=C\c3ccco3)c2=O)=N1 (stereo unspecified)	5%	2.5µM*	i	0%	-17%	1%
O=C(O)c1cc(N=Nc2ccc([N+](=O)[O-])cc2)ccc1O	-2%[15.4 µM]	32µM*!	i	-12%[11.4 µM]	-28%[11 µM]	0%[15.4 µM]
COCCNc1ncnc2ccc(-c3ccc(N(C)C)cc3)cc12	-1%	16µM*	i	-6%	-10%	-1%
CCOC(=O)c1c(C)oc2ccc(NS(=O)(=O)c3ccc4c5c(cccc35)C(=O)N4)cc12	2%	7.9µM*	i	-1%	-3%	-2%
C=CCn1c(SCC(=O)Nc2ccc(N(C)C)cc2)nnc1-c1cccc(C)c1	-2%	25µM*	i	14%	-13%	-1%
Cc1cc(NC(=O)CSc2nc3c(c(-c4cccnc4)c2C#N)CCC3)no1	0%	286%[11.4 µM]	i	3.2µM*	-1%[11 µM]	2%
